# Laboratory results as given in PubChem BioAssay (NCATS).
# A number with no mark means an inactive call. Inconclusive results are not listed. Entries that show only a call come without a potency. The source made the active and inactive calls. Calls come from the whole dose curve; as a rule, active = well fitted curve in the direction sought with a large enough effect; inconclusive = small, poorly fitted or top-dose-only effect, or another doubt; inactive = no such curve, though single readings can be large; an effect the other way counts as inactive or inconclusive. *1 amine or outer side, *2 acyl side, *3 side chain or, on linkers, in order; H or OH if unused. Where a SMILES comes first, the peptide text is derived from it. [ ]: non-standard residue; d: D form. X4 = CC(C)=CCc1cc(C(O)C(N[*:1])C(=O)[*:2])ccc1O
# Columns and labels:
# [1] = molecular target: Glutathione peroxidase 1 (Homo sapiens) (UniProt P07203); assay: Primary qHTS Assay for Inhibitors of Recombinant Selenoprotein Glutathione Peroxidase 1 (GPX1) (AID 1845191); note: nearly all actives have a fitted effect of over 65% in size
# Procedure, shortened: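 GPX1 10 nM, GR 100 nM, GSH 1 mM, NADPH 0.5 mM, CHP 0.5 mM (final). 30-min cpd preincubation, RT. Ex340/Em450 read t=0, t=15 min.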
# [2] = molecular target: Phospholipid hydroperoxide glutathione peroxidase GPX4 (Homo sapiens) (UniProt P36969); assay: Primary qHTS Assay for Inhibitors of Recombinant Selenoprotein Glutathione Peroxidase 4 (GPX4) (AID 1845192); note: nearly all actives have a fitted effect of over 65% in size; for activity change, negative = inhibition: series mostly up to about 50 µM
# Procedure, shortened: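 qHTS, GR-coupled: GPX4 200 nM + cpd 30 min RT → GSH 1 mM, NADPH 0.5 mM, GR 100 nM → CHP 0.5 mM start; fluor 340/450 at t0 and t15 min; no-enzyme wells as control.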
# [3] = molecular target: Luciferin 4-monooxygenase (Photinus pyralis) (UniProt P08659); assay: Primary firefly luciferase (FLuc) qHTS assay for identification of artifact compounds. (AID 1845220); note: nearly all actives have a fitted effect of over 60% in size; for activity change, negative = inhibition: series mostly up to about 54 µM
# Procedure, shortened: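 In this counter-screen for luciferase artifacts, test compounds met substrate (10 uM each luciferin and ATP) before 10 nM enzyme started the reaction. Light output was measured 5 min later.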
# [4] = Primary fluorescence-based thiol-reactive (MSTI) qHTS assay for identification of artifact compounds. (AID 1845221); note: nearly all actives have a fitted effect of over 65% in size; note: potency is the fitted concentration of half-maximal effect;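 for activity change, negative = thiol reactive: series mostly up to about 54 µM; thiol-reactive compounds lower the probe fluorescence signal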
# Procedure, shortened: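 qHTS titration of compound; 4 uM MSTI, PBS pH 7.4, 2% DMSO; 1 h RT, dark; fluorescence 525/598 nm; normalized to Acetyl-MSTI and MSTI; 4-parameter Hill fit.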
# [5] = system: Nanoluciferase (engineered Oplophorus gracilirostris luciferase); assay: Primary Nanoluciferase (NLuc) qHTS assay for identification of artifact compounds. (AID 1845222);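 note: NLuc secreted into diluted conditioned medium of S16 cells; series mostly up to about 54 µM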
# Procedure, shortened: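 Using secreted nanoluciferase in S16 culture medium (0.22 um filtered, 1:55 dilution), compounds were preincubated 15 min at RT. Signal was generated with Nano-Glo reagent (1:100) over 5 min.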
# [6] = Primary redox qHTS assay for identification of artifact compounds. (AID 1845223)
# Procedure, shortened: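 Redox-cycling detection via DTT (250 uM final) oxidation coupled to Amplex Red (25 uM)/HRP (250 mU/mL) in HBSS. 15 min preincubation plus 30 min after DTT, room temperature. Ex/Em 525/598 nm; 4-parameter Hill fit against DMSO and 10 uM DA3003.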
# Chain of Phospholipid hydroperoxide glutathione peroxidase GPX4 (Homo sapiens) (P36969 whole entry, looked up): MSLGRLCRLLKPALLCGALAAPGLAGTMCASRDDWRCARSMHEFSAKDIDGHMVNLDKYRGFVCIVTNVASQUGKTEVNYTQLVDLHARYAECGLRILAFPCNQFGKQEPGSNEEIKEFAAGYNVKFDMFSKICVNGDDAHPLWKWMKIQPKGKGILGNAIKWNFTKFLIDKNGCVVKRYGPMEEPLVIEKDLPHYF
# Chain of Glutathione peroxidase 1 (Homo sapiens) (P07203 whole entry, looked up): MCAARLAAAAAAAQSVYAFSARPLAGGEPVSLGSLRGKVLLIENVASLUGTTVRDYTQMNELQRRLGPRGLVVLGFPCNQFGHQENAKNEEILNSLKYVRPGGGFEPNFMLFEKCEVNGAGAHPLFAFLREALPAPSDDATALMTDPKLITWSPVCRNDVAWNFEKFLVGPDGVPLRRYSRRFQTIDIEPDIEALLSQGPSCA
Compound,"activity, negative = inhibition [1]","activity change, negative = inhibition [2]","activity change, negative = inhibition [3]","activity change, negative = thiol reactive [4]","activity, negative = inhibition [5]",redox activity (% of DA3003) [6],Potency [1],Potency [2],Potency [3],Potency [4],Potency [5],Potency [6]
CC(C)C[C@H](CC(=O)NO)C(=O)N[C@H](C(=O)N[C@@H](C)C(=O)NCCN)C(C)(C)C,-2.8% [at 9.52 µM],-8.26% [at 9.73 µM],-1.85% [at 11.6 µM],1.54% [at 11.5 µM],2.44% [at 11.6 µM],0.177% [at 11.5 µM],–,–,–,–,–,–
CC(C)=CCc1cc(C(O)C2NC(=O)CNC(=O)C(Cc3c[nH]c4ccccc34)NC(=O)C3CCCN3C(=O)CNC(=O)C(C(C)C)NC(=O)CNC2=O)ccc1O (stereo not drawn) (cyclo(G[X4]GVGPW); configuration not given here),–,–,-7.99% [at 11.6 µM],158% [at 11.5 µM],-5.03% [at 11.6 µM],10.2% [at 11.5 µM],inactive,inactive,–,–,–,–
NC(=O)c1cnc(NCCc2ccc(O)c(Cl)c2)nc1NCc1ccccc1,–,–,–,–,–,–,inactive,inactive,inactive,inactive,inactive,inactive
C=C(C)C(=O)OC1C(OC(C)=O)/C(C=O)=C\CC/C(CO)=C/C2OC(=O)C(=C)C21 (stereo not drawn),–,–,–,–,–,–,inactive,inactive,inactive,inactive,inactive,inactive
C=C1CC[C@H]2[C@@](C)(CCC(O)[C@@]2(C)CO)[C@@H]1CCC1=CCOC1=O (stereo partly drawn),–,–,–,–,–,–,inactive,inactive,inactive,inactive,inactive,inactive
Cc1ccc(C)c(OCCn2cc(C(=O)O)c3ccccc32)c1,–,–,–,–,–,–,inactive,inactive,inactive,inactive,inactive,inactive
CC1=C2C[C@H]3O[C@@]3(C)CCC3O[C@@]3(C)C[C@@]2(O)OC1=O (stereo partly drawn),–,–,–,–,–,–,inactive,inactive,inactive,inactive,inactive,inactive
CCc1ccc(Cc2ccc3c(c2)[C@]2(OC3)O[C@H](CO)[C@@H](O)[C@H](O)[C@H]2O)cc1,–,–,–,–,–,–,inactive,inactive,inactive,inactive,inactive,inactive
COc1ccc(/C=C/C(=O)O[C@@H]2[C@@H](O)[C@@H](O)[C@H](O[C@@H]3C=C(CO)[C@H]4[C@H](O[C@@H]5O[C@H](CO)[C@@H](O)[C@H](O)[C@H]5O)OC=C[C@H]43)O[C@H]2C)cc1O,–,–,–,–,–,–,inactive,inactive,inactive,3.98 µM (active),inactive,inactive
COC(=O)[C@H](O)[C@H]1C(C)(C)[C@H](OC(=O)C(C)C)[C@@]2(O)C(=O)[C@]1(C)C1CC[C@]3(C)C(CC(=O)O[C@H]3c3ccoc3)[C@]13O[C@@H]32 (stereo partly drawn),–,–,–,–,–,–,inactive,inactive,inactive,inactive,inactive,inactive
CNC12CC3C[C@@](C)(C1)C[C@](C)(C3)C2,–,–,–,–,–,–,inactive,inactive,inactive,inactive,inactive,inactive
CCC(=O)O[C@H]1C(C)(C)[C@H]([C@@H](O)C(=O)OC)[C@]2(C)C(=O)[C@@]1(O)[C@H]1O[C@]13C1CC(=O)O[C@@H](c4ccoc4)[C@]1(C)CCC32 (stereo partly drawn),–,–,–,–,–,–,inactive,inactive,inactive,inactive,inactive,inactive
COC(=O)c1ccc(OC(CO)C(O)c2ccc(O)c(OC)c2)c(OC)c1 (stereo not drawn),–,–,–,–,–,–,inactive,inactive,inactive,inactive,inactive,inactive
CCOc1cc(C)c(Cl)cc1S(=O)(=O)n1cnc2ccccc21,–,–,–,–,–,–,inactive,inactive,inactive,inactive,inactive,inactive
CC1CC(C(O)C(C)(C)O)OC2CC3(C)C4(C)CCC5C(C)(C)C(=O)CCC5(C)C4CCC3(O)C12O (stereo not drawn),–,–,–,–,–,–,inactive,inactive,inactive,inactive,inactive,inactive
CC(=O)c1c(O)cc(O[C@@H]2O[C@H](CO)[C@@H](O)[C@H](O)[C@H]2O)cc1O,–,–,–,–,–,–,inactive,inactive,inactive,4.14 µM (active),inactive,inactive
C[C@H](NC(c1cccc(C[P+](=O)O)c1)[C@H](C)O)c1ccc(Cl)c(Cl)c1 (stereo partly drawn),–,–,–,–,–,–,inactive,inactive,inactive,inactive,inactive,inactive
CC12CCC(OC3OC(CO)C(O)C(OC4OC(CO)C(O)C(O)C4O)C3O)CC1=CCC1C2CCC2(C)/C(=C3/COC(=O)C3)CCC12O (stereo not drawn),–,–,–,–,–,–,inactive,inactive,inactive,inactive,inactive,inactive
